# Assay results: PubChem BioAssay AID1159580 (chemical genetic matrix, 2015)
# Values joined by “and” are separate entries in the source; they are usually repeats but may differ in a detail not shown here. Equal entries are not always repeated. Screen size: about 5,500 compounds; about 2,000 (36%) were called active. Not shown: some 18% with an inconclusive outcome. Cut-off read from the data, not from the text of the source: active = normalized growth mostly below about 0.91 (no sharp cut-off); inconclusive = no clear call, values can overlap the other calls; inactive = mostly above about 0.92. Some of the results follow.
# Assay: chemical genetic growth profiling, strain panel (AID 1159580);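 note: tested at 20 µM; growth read once vehicle control cultures reached saturation at 30 °C; 1 = growth at the plate median or of vehicle wells; lower values mean less growth of the strain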
# Conditions: S. cerevisiae deletion strains, growth OD
smiles,measurement,setting,value
COc1ccc2c(c1)CCC1C2CC[C@@]2(C)C1CC[C@@H]2O (some centres not stated),normalized growth,"locus YAL013W, strain DEP1, stronger effect = lower value",0.82 (active)
same,normalized growth,"locus YAL021C, strain ccr4, stronger effect = lower value",0.959 (inactive)
same,normalized growth,"locus YAL026C, strain drs2, stronger effect = lower value",0.682 (active)
same,normalized growth,"locus YAL030W, strain snc1, stronger effect = lower value",0.959 (inactive)
same,normalized growth,"locus YBL061C, strain skt5, stronger effect = lower value",0.889 (active)
same,normalized growth,"locus YBR009C, strain hhf1, stronger effect = lower value",0.76 (active)
same,normalized growth,"locus YBR021W, strain FUR4, stronger effect = lower value",1.04 (inactive)
same,normalized growth,"locus YBR023C, strain chs3, stronger effect = lower value",0.852 (active)
same,normalized growth,"locus YBR171W, strain sec66, stronger effect = lower value",0.94 (inactive)
same,normalized growth,"locus YBR229C, strain ROT2, stronger effect = lower value",0.982 (inactive)
same,normalized growth,"locus YBR231C, strain swc5, stronger effect = lower value",0.978 (inactive)
same,normalized growth,"locus YBR279W, strain paf1, stronger effect = lower value",0.884 (active)
same,normalized growth,"locus YCL011C, strain gbp2, stronger effect = lower value",0.813 (active)
same,normalized growth,"locus YCL016C, strain dcc1, stronger effect = lower value",0.862 (active)
same,normalized growth,"locus YCL029C, strain bik1, stronger effect = lower value",0.884 (active)
same,normalized growth,"locus YCL061C, strain MRC1, stronger effect = lower value",0.854 (active)
same,normalized growth,"locus YCL069W, strain vba3, stronger effect = lower value",0.898 (active)
same,normalized growth,"locus YCR088W, strain abp1, stronger effect = lower value",0.937 (inactive)
same,normalized growth,"locus YDL005C, strain med2, stronger effect = lower value",0.983 (inactive)
same,normalized growth,"locus YDL035C, strain GPR1, stronger effect = lower value",0.728 (active)
same,normalized growth,"locus YDL040C, strain nat1, stronger effect = lower value",0.96 (inactive)
same,normalized growth,"locus YDL074C, strain BRE1, stronger effect = lower value",0.514 (active)
same,normalized growth,"locus YDL101C, strain DUN1, stronger effect = lower value",0.899 (inactive)
same,normalized growth,"locus YDL134C, strain PPH21, stronger effect = lower value",0.799 (active)
same,normalized growth,"locus YDL185W, strain tfp1, stronger effect = lower value",0.961 (inactive)
same,normalized growth,"locus YDL192W, strain arf1, stronger effect = lower value",0.502 (active)
same,normalized growth,"locus YDR001C, strain nth1, stronger effect = lower value",0.965 (inactive)
same,normalized growth,"locus YDR069C, strain doa4, stronger effect = lower value",1.01 (inactive)
same,normalized growth,"locus YDR101C, strain arx1, stronger effect = lower value",0.811 (active)
same,normalized growth,"locus YDR137W, strain rgp1, stronger effect = lower value",0.578 (active)
same,normalized growth,"locus YDR150W, strain NUM1, stronger effect = lower value",0.944 (inactive)
same,normalized growth,"locus YDR159W, strain sac3, stronger effect = lower value",0.746 (active)
same,normalized growth,"locus YDR162C, strain NBP2, stronger effect = lower value",0.405 (active)
same,normalized growth,"locus YDR195W, strain ref2",0.953 (inactive)
same,normalized growth,"locus YDR297W, strain sur2, stronger effect = lower value",0.915 (active)
same,normalized growth,"locus YDR318W, strain mcm21, stronger effect = lower value",0.7 (active)
same,normalized growth,"locus YDR334W, strain swr1, stronger effect = lower value",1 (inactive)
same,normalized growth,"locus YDR335W, strain msn5, stronger effect = lower value",0.872 (active)
same,normalized growth,"locus YDR388W, stronger effect = lower value",0.936 (inactive)
same,normalized growth,"locus YDR392W, strain spt3, stronger effect = lower value",0.239 (active)
same,normalized growth,"locus YDR502C, strain sam2, stronger effect = lower value",0.757 (active)
same,normalized growth,"locus YEL003W, strain gim4, stronger effect = lower value",0.842 (active)
same,normalized growth,"locus YEL037C, strain rad23, stronger effect = lower value",0.966 (inactive)
same,normalized growth,"locus YEL061C, strain CIN8 (second series), stronger effect = lower value",0.893 (active)
same,normalized growth,"locus YEL061C, strain CIN8, stronger effect = lower value",0.825 (active)
same,normalized growth,"locus YER015W, strain faa2, stronger effect = lower value",0.86 (active)
same,normalized growth,"locus YER016W, strain bim1, stronger effect = lower value",0.957 (inactive)
same,normalized growth,"locus YER110C, stronger effect = lower value",0.875 (active)
same,normalized growth,"locus YER111C, strain swi4, stronger effect = lower value",0.939 (inactive)
same,normalized growth,"locus YER155C, strain BEM2 (second series), stronger effect = lower value",0.686 (active)
same,normalized growth,"locus YER155C, strain BEM2, stronger effect = lower value",0.676 (active)
same,normalized growth,"locus YER167W, strain BCK2, stronger effect = lower value",0.653 (active)
same,normalized growth,"locus YFR010W, strain ubp6, stronger effect = lower value",0.974 (inactive)
same,normalized growth,"locus YGL078C, strain dbp3, stronger effect = lower value",0.783 (active)
same,normalized growth,"locus YGL086W, strain mad1, stronger effect = lower value",0.75 (active)
same,normalized growth,"locus YGL167C, strain pmr1, stronger effect = lower value",0.965 (inactive)
same,normalized growth,"locus YGL173C, strain kem1, stronger effect = lower value",0.885 (active)
same,normalized growth,"locus YGL227W, strain vid30, stronger effect = lower value",0.903 (active)
same,normalized growth,"locus YGL240W, strain doc1, stronger effect = lower value",0.855 (active)
same,normalized growth,"locus YGL248W, strain PDE1, stronger effect = lower value",0.844 (active)
same,normalized growth,"locus YGL253W, strain hxk2, stronger effect = lower value",0.786 (active)
same,normalized growth,"locus YGR078C, strain PAC10, stronger effect = lower value",0.659 (active)
same,normalized growth,"locus YGR135W, strain pre9, stronger effect = lower value",0.731 (active)
same,normalized growth,"locus YGR229C, strain SMI1, stronger effect = lower value",0.407 (active)
same,normalized growth,"locus YGR252W, strain gcn5, stronger effect = lower value",0.47 (active)
same,normalized growth,"locus YHR013C, strain ard1, stronger effect = lower value",1.04 (inactive)
same,normalized growth,"locus YHR027C, strain rpn1, stronger effect = lower value",0.977 (inactive)
same,normalized growth,"locus YHR030C, strain SLT2, stronger effect = lower value",0.36 (active) and 0.884 (inactive)
same,normalized growth,"locus YHR079C, strain IRE1 (second series), stronger effect = lower value",0.787 (active)
same,normalized growth,"locus YHR079C, strain IRE1, stronger effect = lower value",0.872 (inactive)
same,normalized growth,"locus YHR094C, strain hxt1, stronger effect = lower value",0.951 (inactive)
same,normalized growth,"locus YHR129C, strain ARP1, stronger effect = lower value",0.753 (active)
same,normalized growth,"locus YHR142W, strain chs7, stronger effect = lower value",0.628 (active)
same,normalized growth,"locus YHR200W, strain rpn10, stronger effect = lower value",0.817 (active)
same,normalized growth,"locus YIL066C, strain RNR3, stronger effect = lower value",0.625 (active)
same,normalized growth,"locus YIL073C, strain SPO22, stronger effect = lower value",0.727 (inactive)
same,normalized growth,"locus YIL125W, strain kgd1, stronger effect = lower value",0.822 (active)
same,normalized growth,"locus YIR030C, strain dcg1, stronger effect = lower value",0.902 (active)
same,normalized growth,"locus YJL092W, strain hpr5, stronger effect = lower value",0.934 (inactive)
same,normalized growth,"locus YJL095W, strain BCK1 (second series), stronger effect = lower value",0.833 (active)
same,normalized growth,"locus YJL095W, strain BCK1, stronger effect = lower value",0.363 (active) and 0.882 (active)
same,normalized growth,"locus YJL115W, strain asf1, stronger effect = lower value",0.987 (inactive)
same,normalized growth,"locus YJL129C, strain trk1, stronger effect = lower value",0.804 (active)
same,normalized growth,"locus YJL134W, strain LCB3, stronger effect = lower value",0.989 (inactive)
same,normalized growth,"locus YJL154C, strain vps35, stronger effect = lower value",0.986 (inactive)
same,normalized growth,"locus YJL164C, strain tpk1, stronger effect = lower value",0.812 (active)
same,normalized growth,"locus YJL166W, strain qcr8, stronger effect = lower value",0.775 (active)
same,normalized growth,"locus YJL168C, strain set2, stronger effect = lower value",0.943 (inactive)
same,normalized growth,"locus YJL187C, strain SWE1 (second series), stronger effect = lower value",0.818 (active)
same,normalized growth,"locus YJL187C, strain SWE1, stronger effect = lower value",0.898 (active)
same,normalized growth,"locus YJR043C, strain POL32, stronger effect = lower value",0.698 (active)
same,normalized growth,"locus YJR066W, strain TOR1, stronger effect = lower value",0.907 (inactive)
